Source: PubChem BioAssay (NCI)
Compounds without any hit were thinned out: in the full panel of roughly 83,000, 20% have a hit.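 Growth was measured after 48 h exposure to one concentration of compound in 96-well plates. Values under 10 count as active.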 A number with no mark means an inactive call. The source made the active and inactive calls.

Test system: MDA-MB-468 breast
Experiment: NCI-60 one-dose screen, 48 h (100 = growth as untreated, 0 = no growth, -100 = all killed)
Settings: 10 µM unless noted

SMILES	growth
OCCS	100%
COc1cc(-c2nn(-c3ccccc3)cc2-c2ccnc(NCCNS(=O)(=O)c3ccc(Cl)cc3)n2)ccc1Cl	31.2%
N#CCNc1ccc(C(=O)O)cc1	92.8%
CCN(CC)CC(O)CNc1c2ccc(Cl)cc2nc2ccc(OC)cc12 (stereo not given)	-48.3% (active)
COc1cc(/C=C(/C)C[N+](=O)[O-])ccc1O	57.9%
CCN1C(=O)N[C@H]2[C@@H]3NC(=O)c4ccc(Cl)n4[C@@H]3C[C@]21O	-6.44% (active)
CCC1(CC)NC(=O)c2c(c3ccc(Cl)c(Cl)c3n2C)C1C#N (stereo not given)	106%
N#CC1C=Cc2c(ccc3ccccc23)N1C(=O)c1ccccc1 (stereo not given)	-10.5% (active)
Cc1ccsc1C(=O)CC(=O)C(F)(F)C(F)(F)C(F)(F)F	112%
N#CSc1c[nH]c2cccc(/C=C/C(=O)/C=C(/C=C/c3cccc4[nH]cc(SC#N)c34)OB(F)F)c12	-32% (active)
O=C(/C=C/c1cn(-c2ccccc2)nc1-c1ccc([N+](=O)[O-])cc1)c1ccc(Cl)cc1	39.5%
C=C(C)[C@@H]1CC[C@]2(COCCC#N)CC[C@]3(C)[C@H](CC[C@@H]4[C@@]5(C)Cc6c([nH]c7ccccc67)C(C)(C)[C@@H]5CC[C@]43C)[C@@H]12	115%
C=CCn1c(SCC(=O)Nc2ccc(/C(C)=N\O)cc2)nnc1-c1cc(-c2ccc(Cl)cc2)nc2ccccc12	42.7%
COc1cc(C(=O)/C=C/c2sc(Cl)nc2Cl)cc(OC)c1OC	-50.9% (active)
c1ccc(CCNc2c3ccccc3nc3ccccc23)cc1	-11.4% (active)
Clc1ccc(Sc2nc(NC3CC3)nc(Sc3ccc(Cl)cc3)n2)cc1	91.2%
COc1ccc(/C=C/C(=O)CCC(=O)O)cc1OC	113%
CCCC(O)Cn1ncc(C(=O)OCC)c1NC(=O)NCc1ccccc1F (stereo not given)	75.9%
CCCC(CCC)(C(N)=O)C(=O)O	105%
C/C=C1/CN(CCCCC)CC[C@H]1C(=O)c1cc2ccccc2[nH]1	90.7%

SMILES	growth
CCOc1cc(Cl)c(C(C)NC(=O)c2cccc(OC)c2)cc1OCC (stereo not given)	-61.6% (active)
CN(C)CCN(C)CC(C)(C)C(=O)/C=C/c1ccc(Cl)c(Cl)c1	-83.6% [100 µM] (active)
CCOC(=O)C(CC(=O)O)=C(C(=O)OCC)C(=O)OCC	97.1%
CC(=O)ON1CCCC(P(=O)(OCOC(=O)C(C)(C)C)OCOC(=O)C(C)(C)C)C1=O (stereo not given)	-21.2% (active)
COC(=O)C(CCC(=O)CCl)N1C(=O)c2ccccc2C1=O (stereo not given)	32.1%
C=C1C(=O)O[C@H]2[C@H]1CC/C(COC(=O)NCCc1ccc(Br)cc1)=C\CC[C@@]1(C)O[C@@H]21	4.63% (active)
Nc1ncnc2c1c(-c1cccc(OCc3ccccc3)c1)cn2C1CC(CN2CCC2)C1 (stereo not given)	-12.3% (active)
Nc1ccc(Nc2nccc(-c3ccc4ccccc4c3)n2)cc1	-10.6% (active)
CCCCCC/C=C\CCCCCCCCCc1cc(O)cc(OC)c1O	-54.1% (active)
CS(=O)(=O)c1ccc(/C(=N/N=C(N)N)c2ccc(Cl)cc2)cc1	68.5%
CC(/C=N/NC(=O)c1cc(-c2ccco2)[nH]n1)=C\c1ccccc1	117%
CS(=O)(=O)c1ccc(-c2nc3ccccc3n2CC(=O)N/N=C/c2ccccc2)cc1	112%
COc1ccc(C2=NN(C(=O)c3ccc(S(C)(=O)=O)cc3)C(c3ccc(OC)c(OC)c3)C2)c(OC)c1 (stereo not given)	87%
CC1=NC2=CC=CC3=NC(C(Cl)(Cl)Cl)=NC(=N1)N23	90.2%
CCCc1cccc(CCC)c1NC(=O)Nc1cc(Cl)cc(Cl)c1	98.8%
O=C(Nc1ccc(-n2ccc3c(NC(=O)c4ccccc4)ncnc32)cc1)c1ccc(Cl)c(C(F)(F)F)c1	-5.36% (active)
CN1CCC(n2cc(Nc3ncc4c(=O)n(-c5c(Cl)cccc5Cl)cc(Br)c4n3)cn2)CC1	12.7%
Nc1ccc(Cl)cn1	102%
CCCCCCn1c(-c2ccc(C(=O)O/N=C(\N)c3ccc(OC)cc3)cc2)nc(-c2ccccc2)c1-c1ccccc1	-6.91% (active)
COc1cccc(OC)c1-c1nnn(C)c1C(=S)N1CCN(c2ccc([N+](=O)[O-])cc2Cl)CC1	89%
